A short description of test [1]: qHTS profiling of the MIPE4 collection as inhibitors of Plasmodium falciparum (3D7) proliferation (AID 743344).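 Note: scaled between DMSO vehicle wells and 0.29 µM artemisinin as full inhibition.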 Conditions: P. falciparum 3D7 in erythrocytes, SYBR Green DNA fluorescence, 72 h; at 28.5 µM unless noted. An outline of the steps: (§1)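 Erythrocytes infected with P. falciparum (0.3% parasitemia, 2.5% hematocrit) incubated with compounds 72 h at 37 C, 5% CO2. Lysis with saponin/Triton buffer containing SYBR Green I, overnight at room temperature in the dark; DNA fluorescence (485/535 nm) normalised to 0.29 uM artemisinin and DMSO.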

Test [2] can be described thus: qHTS profiling of the MIPE4 collection as inhibitors of Plasmodium falciparum (DD2) proliferation (AID 743345). Particulars: P. falciparum Dd2 in erythrocytes, SYBR Green DNA, 72 h; at 28.5 µM unless noted. Put shortly: as §1
Test [3] is described as follows: qHTS profiling of the MIPE4 collection as inhibitors of Plasmodium falciparum (DD2) proliferation (Rep 2) (AID 743346). Particulars: P. falciparum Dd2 in erythrocytes, SYBR Green DNA, 72 h; at 28.5 µM unless noted. Put shortly:
as §1

The nature of test [4]: qHTS profiling of the MIPE4 collection as inhibitors of Plasmodium falciparum (HB3) proliferation (AID 743347).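 Note: plate controls were DMSO vehicle wells for no effect and artemisinin wells for full effect.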 Conditions: P. falciparum HB3 in erythrocytes, SYBR Green DNA, 72 h; at 28.5 µM unless noted. Put shortly: as §1
Test [5] in a line: High-throughput drug toxicity screening in the BPDCN cell line Gen2.2 (AID 1224824).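 Note: cells exposed to compounds for 48 h before reading.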 Conditions: Gen2.2 BPDCN cells; at 45.8 µM (top of the series) unless noted. An outline of the steps: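 Gen2.2 cells (500/well) in phenol red-free RPMI with 10% FBS were exposed to compounds for 48 h at 37 °C, 5% CO2. Viability was read by CellTiter-Glo luminescence and normalized to DMSO (100%) and 9.2 uM bortezomib (0%).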

The nature of test [6]: High-throughput drug toxicity screening in the BPDCN cell line Cal-1 (AID 1224825). Particulars: Cal-1 BPDCN cell viability, qHTS; at 45.8 µM (top of the series) unless noted. An outline of the steps:
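Exponentially growing Cal-1 cells, 500 per well in phenol red-free RPMI with 10% FBS, were exposed to compounds for 48 h at 37 °C, 5% CO2. Viability was read by CellTiter-Glo luminescence and normalised to DMSO (100%) and 9.2 uM bortezomib (0%).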

Test [7] is described as follows: qHTS Screen of the MIPE 4.0 Collection Against Ewings Sarcoma (RDES) (AID 1259252; active = well fitted inhibition curve with a large enough effect; note: nearly all actives have a fitted effect of over 35% in size; note: potency is the fitted concentration of half-maximal effect). Put shortly:
(§2)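 Here, cells in 5% FBS RPMI were exposed for two days (48 h) to compound dilutions added four hours after plating. ATP-based CellTiter-Glo luminescence measured viability, normalized to vehicle and no-cell blanks.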

The nature of test [8]: qHTS Screen of the MIPE 4.0 Collection Against Ewings Sarcoma (TC71) (AID 1259253; active = well fitted inhibition curve with a large enough effect; note: potency is the fitted concentration of half-maximal effect; nearly all actives have a fitted effect of over 40% in size). Put shortly:
as §2

Test [9] can be described thus: qHTS Screen of the MIPE 4.0 Collection Against Ewings Sarcoma (TC32) (AID 1259256; active = well fitted inhibition curve with a large enough effect; note: nearly all actives have a fitted effect of over 45% in size; note: potency is the fitted concentration of half-maximal effect). Put shortly: as §2
Test [10] is described as follows: qHTS assay for measurement of the activity of small molecule inhibitors on Zika virus induced Caspase-3 activity in human astrocytoma cells (AID 1224859; active = well fitted inhibition curve with a large enough effect;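 note: plate controls were ZIKV-infected untreated cells for no effect and uninfected cells for full effect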). An outline of the steps:
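Caspase activation in ZIKV-infected SNB-19 cells (2 FFU/cell, 6 h) measured by Caspase-Glo 3/7 luminescence after 30 min RT; compound pre-incubated 1 h; normalised to uninfected and infected controls.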

Test [11] is described as follows: qHTS Screen of the MIPE 4.0 Collection Against Ewings Sarcoma (EW8) (AID 1259255; active = well fitted inhibition curve with a large enough effect; note: potency is the fitted concentration of half-maximal effect; nearly all actives have a fitted effect of over 35% in size). Put shortly:
as §2

Results filed as inconclusive are left out. Active and inactive are the calls of the source. Unless noted, the rule behind the calls is not given here.

Take `COc1ccc(Cc2nccc3cc(OC)c(OC)cc23)cc1OC`: the parasite growth, % of DMSO control in test [1] was found to be 5.44%. For the same molecule, in test [2], the parasite growth remaining, % of DMSO control (lower = more inhibition) amounted to 11.3%. This molecule also had a parasite growth, % of control (lower = inhibition) in test [3] of 18.7%. This molecule registered a growth, % of control in test [4] of 2.71%. Moreover, the cell viability, % of control (lower = more cytotoxic) in test [5] was 47.4%. Also, the viability (% of control) in test [6] was determined as 96.9%. Further, the results for the Potency in test [7], in test [8] and in [9] were 20.9 µM (active), 18.7 µM (active) and 23.5 µM (active), respectively.
As for `C[C@H](NC(=O)c1sccc1OCc1ccc(Cl)cc1)c1ccccc1`, in test [1], the parasite growth, % of DMSO control was 13.9%. The parasite growth remaining, % of DMSO control (lower = more inhibition) in test [2] amounted to 14.8%. Moreover, in [4], the growth, % of control was found to be 3.82%. In [5], the cell viability, % of control (lower = more cytotoxic) was 181%. The same molecule yielded a viability (% of control) in test [6] of 45.5%. Moreover, the Potency entry in test [10] was “inactive”.
As for `CC[C@]1(O)C[C@@H]2CN(CCc3c([nH]c4ccccc34)[C@@](C(=O)OC)(c3cc4c(cc3OC)N(C=O)[C@@H]3C45CCN4CC=C[C@](CC)([C@H]45)[C@@H](OC(C)=O)[C@]3(O)C(=O)OC)C2)C1` (stereo not given in full), the parasite growth, % of DMSO control in test [1] was determined as 5.87%. This molecule had a parasite growth remaining, % of DMSO control (lower = more inhibition) in test [2] of 10.2%. For the same molecule, in [3], the parasite growth, % of control (lower = inhibition) is 16.2%. Besides, in test [4], the growth, % of control worked out at 3.8%. The cell viability, % of control (lower = more cytotoxic) in test [5] is 15%. The viability (% of control) in [6] was 51.8%. In addition, the Potency in [7] is 16.6 µM (active); in test [8] it was 20.9 µM (active). In addition, in [9], the Potency result was “inactive”.
With `CCN(CC)CCOc1ccc(C(=C(Cl)c2ccccc2)c2ccccc2)cc1`, the parasite growth, % of DMSO control in test [1] came to 5.06%. Moreover, the parasite growth remaining, % of DMSO control (lower = more inhibition) in test [2] came to 9.72%. The same molecule came in with a growth, % of control in test [4] of 9.51%. The cell viability, % of control (lower = more cytotoxic) in test [5] amounted to 136%. Moreover, the viability (% of control) in test [6] turned out to be 50.6%. In addition, the Potency entry in test [10] was “inactive”.
`O=C(NCc1ccccc1)c1csc(Nc2ccncn2)n1` gave a parasite growth remaining, % of DMSO control (lower = more inhibition) in [2] of 79.6%. Further, in [5], the cell viability, % of control (lower = more cytotoxic) turned out to be 1.93%. Also, the viability (% of control) in test [6] was found to be 2.12%. For the same molecule, the values for the Potency in [11] and in test [9] were 20.9 µM (active) and 18.7 µM (active), respectively.
Turning to `CN(C)Cc1cccc(N=C(c2ccccc2)c2c(O)[nH]c3cc(C(=O)N(C)C)ccc23)c1`, the parasite growth, % of DMSO control in test [1] came out at 16.4%. This molecule also registered a parasite growth remaining, % of DMSO control (lower = more inhibition) in [2] of 30.5%. In addition, in test [3], the parasite growth, % of control (lower = inhibition) is 12.9%. In [4], this molecule had a growth, % of control of 36.3%. Moreover, the cell viability, % of control (lower = more cytotoxic) in test [5] turned out to be 6.16%. Further, in test [6], the viability (% of control) is 6.94%. Besides, the Potency entry in test [10] is “inactive”.
In test [1], `c1ccc2c(Cc3c[nH]c4ccccc34)c[nH]c2c1` displayed a parasite growth, % of DMSO control of 22.8%. The parasite growth remaining, % of DMSO control (lower = more inhibition) in test [2] came to 60.6%. The cell viability, % of control (lower = more cytotoxic) in test [5] was found to be 29.3%. Besides, in [6], the viability (% of control) came to 13.2%. For the same molecule, the Potency in [7] is 2.64 µM (active); in test [8], 4.18 µM (active); in test [11] it was 14.8 µM (active); in test [9] it was 4.18 µM (active).
In test [1], `Clc1ccc(CCC(Cn2ccnc2)Sc2c(Cl)cccc2Cl)cc1` (stereo not given) showed a parasite growth, % of DMSO control of 5.77%. In [2], the parasite growth remaining, % of DMSO control (lower = more inhibition) turned out to be 6.42%. The parasite growth, % of control (lower = inhibition) in [3] came out at 10.3%. Also, the growth, % of control in test [4] worked out at 3.43%. Moreover, in test [5], the cell viability, % of control (lower = more cytotoxic) was determined as 177%. In test [6], the viability (% of control) turned out to be 67.7%. In addition, the Potency result in test [7] and in test [9] was “inactive” each time.
On to `O=C1c2ccccc2-[n+]2ccc3c([nH]c4ccccc43)c21`, for which the parasite growth, % of DMSO control in test [1] came to 16.3%. In test [2], this molecule yielded a parasite growth remaining, % of DMSO control (lower = more inhibition) of 7.19%. Further, the growth, % of control in test [4] was found to be 4.72%. Moreover, the cell viability, % of control (lower = more cytotoxic) in test [5] stood at 5.04%. The viability (% of control) in test [6] was 3.57%. The Potency in [7] is 1.05 µM (active); in test [8] it was 0.935 µM (active); in [11] it was 1.18 µM (active); in [9], 0.743 µM (active).
Consider `CO[C@H]1C[C@@H]2CC[C@@H](C)[C@@](O)(O2)C(=O)C(=O)N2CCCC[C@@H]2C(=O)O[C@H]([C@H](C)C[C@@H]2CC[C@H](OC(=O)C(C)(CO)CO)[C@H](OC)C2)CC(=O)[C@H](C)C=C(C)[C@@H](O)[C@@H](OC)C(=O)[C@H](C)C[C@H](C)C=CC=CC=C1C`, for which, in test [1], the parasite growth, % of DMSO control came out at 5.79%. The same molecule registered a parasite growth remaining, % of DMSO control (lower = more inhibition) in test [2] of 6.2%. In [3], this molecule displayed a parasite growth, % of control (lower = inhibition) of 9.78%. Besides, the cell viability, % of control (lower = more cytotoxic) in test [5] amounted to 6.71%. Besides, the viability (% of control) in test [6] worked out at 3.11%. Moreover, in [10], the Potency entry was “inactive”.
`CC(C)(C)Cn1c(N)nc2ccc(-c3[nH]c(C(C)(C)C)nc3-c3ccc(F)cc3)nc21` yielded a parasite growth, % of DMSO control in [1] of 11%. The molecule also registered a parasite growth remaining, % of DMSO control (lower = more inhibition) in test [2] of 9.48%. The molecule further returned a parasite growth, % of control (lower = inhibition) in test [3] of 16%. Also, in test [5], the cell viability, % of control (lower = more cytotoxic) turned out to be 207%. The molecule further had a viability (% of control) in test [6] of 59.3%. In addition, the Potency entry in [10] is “inactive”. Moreover, the Potency in test [9] was 13.2 µM (active).
In test [1], `O=c1c(-c2ccc(O)cc2)coc2cc(OC3O[C@H](CO)[C@H](O)[C@H](O)[C@H]3O)cc(O)c12` (stereo not given in full) displayed a parasite growth, % of DMSO control of 57%. The same molecule returned a parasite growth remaining, % of DMSO control (lower = more inhibition) in test [2] of 88.8%. Also, the parasite growth, % of control (lower = inhibition) in test [3] came out at 65.7%. The growth, % of control in test [4] worked out at 54%. Besides, in test [5], the cell viability, % of control (lower = more cytotoxic) amounted to 74.8%. In addition, the viability (% of control) in [6] turned out to be 37.3%. The Potency was 3.72 µM (active) in test [7], 7.43 µM (active) in [8], 18.7 µM (active) in [11] and 10.5 µM (active) in test [9].

The record behind these values is PubChem BioAssay (NCATS).
